Measured values as given in the supplement of paper PMC4466140.

target: AgAbp1; assay: SPOT peptide array binding signal intensity (averaged, normalized) (arbitrary units (background-subtracted, floor 0; scale differs between SH3 domains)); higher = stronger binding of the SH3 domain to the peptide
In short: (§1)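 Detection of bound protein relied on anti-GST antibody, an HRP anti-mouse secondary and luminol, with imaging and quantification in Genespotter. The bound protein was GST-fused SH3 domains from four yeast species, incubated at 10 μg/ml overnight at 4°C in TBS-based blocking buffer on cellulose membranes carrying synthetic 15-mer peptides with cysteines replaced by serines. Binding signal is normalized, background-subtracted spot intensity averaged over replicates, in arbitrary units that differ between domains.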

Binder | SPOT peptide array binding signal intensity
HGKRRAPLLLAKLDV | 19
NRPAIRIPSLKKPAL | 20

target: AgBbc1; assay: as above
In short: as §1

Binder | SPOT peptide array binding signal intensity
HGKRRAPLLLAKLDV | 2
NRPAIRIPSLKKPAL | 12.5

target: AgBem1-D1; assay: as above
In short: as §1

Binder | SPOT peptide array binding signal intensity
HGKRRAPLLLAKLDV | 26
NRPAIRIPSLKKPAL | 54.5

target: AgBzz1-D1; assay: as above
In short: as §1

Binder | SPOT peptide array binding signal intensity
HGKRRAPLLLAKLDV | 82
NRPAIRIPSLKKPAL | 16

target: AgBzz1-D2; assay: as above
In short: as §1

Binder | SPOT peptide array binding signal intensity
HGKRRAPLLLAKLDV | 34.5
NRPAIRIPSLKKPAL | 7

target: AgCyk3; assay: as above
In short: as §1

Binder | SPOT peptide array binding signal intensity
HGKRRAPLLLAKLDV | 7
NRPAIRIPSLKKPAL | 2

target: AgFus1; assay: as above
In short: as §1

Binder | SPOT peptide array binding signal intensity
HGKRRAPLLLAKLDV | 93
NRPAIRIPSLKKPAL | 226

target: AgHof1; assay: as above
In short: as §1

Binder | SPOT peptide array binding signal intensity
HGKRRAPLLLAKLDV | 13.5
NRPAIRIPSLKKPAL | 111

target: AgHse1; assay: as above
In short: as §1

Binder | SPOT peptide array binding signal intensity
HGKRRAPLLLAKLDV | 145
NRPAIRIPSLKKPAL | 800

target: AgLsb1; assay: as above
In short: as §1

Binder | SPOT peptide array binding signal intensity
HGKRRAPLLLAKLDV | ≤ 0
NRPAIRIPSLKKPAL | 361

target: AgLsb4; assay: as above
In short: as §1

Binder | SPOT peptide array binding signal intensity
HGKRRAPLLLAKLDV | 29.5
NRPAIRIPSLKKPAL | 18.5

target: AgMyo5; assay: as above
In short: as §1

Binder | SPOT peptide array binding signal intensity
HGKRRAPLLLAKLDV | 3
NRPAIRIPSLKKPAL | 0.5

target: AgNbp2; assay: as above
In short: as §1

Binder | SPOT peptide array binding signal intensity
HGKRRAPLLLAKLDV | 58
NRPAIRIPSLKKPAL | 114

target: AgRvs167; assay: as above
In short: as §1

Binder | SPOT peptide array binding signal intensity
HGKRRAPLLLAKLDV | 6.67
NRPAIRIPSLKKPAL | 1.33

target: AgSho1; assay: as above
In short: as §1

Binder | SPOT peptide array binding signal intensity
HGKRRAPLLLAKLDV | 6
NRPAIRIPSLKKPAL | 21.5

target: AgSla1-D1-D2; assay: as above
In short: as §1

Binder | SPOT peptide array binding signal intensity
HGKRRAPLLLAKLDV | 94.5
NRPAIRIPSLKKPAL | 24

target: AgSla1-D3; assay: as above
In short: as §1

Binder | SPOT peptide array binding signal intensity
HGKRRAPLLLAKLDV | 20
NRPAIRIPSLKKPAL | 5.5

target: CaAbp1-D1; assay: as above
In short: as §1

Binder | SPOT peptide array binding signal intensity
HGKRRAPLLLAKLDV | 499
NRPAIRIPSLKKPAL | 191

target: CaAbp1-D2; assay: as above
In short: as §1

Binder | SPOT peptide array binding signal intensity
HGKRRAPLLLAKLDV | 238
NRPAIRIPSLKKPAL | 44

target: CaBbc1; assay: as above
In short: as §1

Binder | SPOT peptide array binding signal intensity
HGKRRAPLLLAKLDV | 57.8
NRPAIRIPSLKKPAL | 122

target: CaBem1-D1; assay: as above
In short: as §1

Binder | SPOT peptide array binding signal intensity
HGKRRAPLLLAKLDV | 44
NRPAIRIPSLKKPAL | 41

target: CaBzz1-D1; assay: as above
In short: as §1

Binder | SPOT peptide array binding signal intensity
HGKRRAPLLLAKLDV | 94
NRPAIRIPSLKKPAL | 25.5

target: CaBzz1-D2; assay: as above
In short: as §1

Binder | SPOT peptide array binding signal intensity
HGKRRAPLLLAKLDV | 51.8
NRPAIRIPSLKKPAL | 21.8

target: CaCyk3; assay: as above
In short: as §1

Binder | SPOT peptide array binding signal intensity
HGKRRAPLLLAKLDV | 37
NRPAIRIPSLKKPAL | 7

target: CaFus1; assay: as above
In short: as §1

Binder | SPOT peptide array binding signal intensity
HGKRRAPLLLAKLDV | 312
NRPAIRIPSLKKPAL | 765

target: CaHof1; assay: as above
In short: as §1

Binder | SPOT peptide array binding signal intensity
HGKRRAPLLLAKLDV | ≤ 0
NRPAIRIPSLKKPAL | ≤ 0

target: CaHse1; assay: as above
In short: as §1

Binder | SPOT peptide array binding signal intensity
HGKRRAPLLLAKLDV | 7.75
NRPAIRIPSLKKPAL | 27

target: CaLsb1; assay: as above
In short: as §1

Binder | SPOT peptide array binding signal intensity
HGKRRAPLLLAKLDV | 0.25
NRPAIRIPSLKKPAL | 2.5

target: CaLsb4; assay: as above
In short: as §1

Binder | SPOT peptide array binding signal intensity
HGKRRAPLLLAKLDV | 26
NRPAIRIPSLKKPAL | 10.5

target: CaMyo5; assay: as above
In short: as §1

Binder | SPOT peptide array binding signal intensity
HGKRRAPLLLAKLDV | 4
NRPAIRIPSLKKPAL | 2.75

target: CaNbp2; assay: as above
In short: as §1

Binder | SPOT peptide array binding signal intensity
NRPAIRIPSLKKPAL | 270

target: CaRvs167; assay: as above
In short: as §1

Binder | SPOT peptide array binding signal intensity
NRPAIRIPSLKKPAL | 33.3

target: CaRvs167-3; assay: as above
In short: as §1

Binder | SPOT peptide array binding signal intensity
NRPAIRIPSLKKPAL | 23

target: CaSho1; assay: as above
In short: as §1

Binder | SPOT peptide array binding signal intensity
NRPAIRIPSLKKPAL | 218

target: CaSla1-D1-D2; assay: as above
In short: as §1

Binder | SPOT peptide array binding signal intensity
NRPAIRIPSLKKPAL | 4.5

target: CaSla1-D3; assay: as above
In short: as §1

Binder | SPOT peptide array binding signal intensity
NRPAIRIPSLKKPAL | 0.75

target: ScAbp1; assay: as above
In short: as §1

Binder | SPOT peptide array binding signal intensity
NRPAIRIPSLKKPAL | 53.5

target: ScBbc1; assay: as above
In short: as §1

Binder | SPOT peptide array binding signal intensity
NRPAIRIPSLKKPAL | 9.25

target: ScBem1-D1; assay: as above
In short: as §1

Binder | SPOT peptide array binding signal intensity
NRPAIRIPSLKKPAL | 19

target: ScBzz1-D1; assay: as above
In short: as §1

Binder | SPOT peptide array binding signal intensity
NRPAIRIPSLKKPAL | 31.5

target: ScBzz1-D2; assay: as above
In short: as §1

Binder | SPOT peptide array binding signal intensity
NRPAIRIPSLKKPAL | 12.5

target: ScCyk3; assay: as above
In short: as §1

Binder | SPOT peptide array binding signal intensity
NRPAIRIPSLKKPAL | 20

target: ScFus1; assay: as above
In short: as §1

Binder | SPOT peptide array binding signal intensity
NRPAIRIPSLKKPAL | 243

target: ScHof1; assay: as above
In short: as §1

Binder | SPOT peptide array binding signal intensity
NRPAIRIPSLKKPAL | ≤ 0

target: ScHse1; assay: as above
In short: as §1

Binder | SPOT peptide array binding signal intensity
NRPAIRIPSLKKPAL | 2200

target: ScLsb1; assay: as above
In short: as §1

Binder | SPOT peptide array binding signal intensity
NRPAIRIPSLKKPAL | 118

target: ScLsb2; assay: as above
In short: as §1

Binder | SPOT peptide array binding signal intensity
NRPAIRIPSLKKPAL | 12.5

target: ScLsb3; assay: as above
In short: as §1

Binder | SPOT peptide array binding signal intensity
NRPAIRIPSLKKPAL | 40

target: ScLsb4; assay: as above
In short: as §1

Binder | SPOT peptide array binding signal intensity
NRPAIRIPSLKKPAL | 10

target: ScMyo3; assay: as above
In short: as §1

Binder | SPOT peptide array binding signal intensity
NRPAIRIPSLKKPAL | 1

target: ScMyo5; assay: as above
In short: as §1

Binder | SPOT peptide array binding signal intensity
NRPAIRIPSLKKPAL | ≤ 0

target: ScNbp2; assay: as above
In short: as §1

Binder | SPOT peptide array binding signal intensity
NRPAIRIPSLKKPAL | 169

target: ScPex13; assay: as above
In short: as §1

Binder | SPOT peptide array binding signal intensity
NRPAIRIPSLKKPAL | 23.8

target: ScRvs167; assay: as above
In short: as §1

Binder | SPOT peptide array binding signal intensity
NRPAIRIPSLKKPAL | 39.8

target: ScSho1; assay: as above
In short: as §1

Binder | SPOT peptide array binding signal intensity
NRPAIRIPSLKKPAL | 412

target: ScSla1-D1-D2; assay: as above
In short: as §1

Binder | SPOT peptide array binding signal intensity
NRPAIRIPSLKKPAL | 167

target: ScSla1-D3; assay: as above
In short: as §1

Binder | SPOT peptide array binding signal intensity
NRPAIRIPSLKKPAL | 4

target: SpAbp1-D1; assay: as above
In short: as §1

Binder | SPOT peptide array binding signal intensity
NRPAIRIPSLKKPAL | 135

target: SpBbc1; assay: as above
In short: as §1

Binder | SPOT peptide array binding signal intensity
NRPAIRIPSLKKPAL | 3.75

target: SpBzz1-D1; assay: as above
In short: as §1

Binder | SPOT peptide array binding signal intensity
NRPAIRIPSLKKPAL | 92

target: SpBzz1-D2; assay: as above
In short: as §1

Binder | SPOT peptide array binding signal intensity
NRPAIRIPSLKKPAL | ≤ 0

target: SpCyk3; assay: as above
In short: as §1

Binder | SPOT peptide array binding signal intensity
NRPAIRIPSLKKPAL | 5

target: SpHof1; assay: as above
In short: as §1

Binder | SPOT peptide array binding signal intensity
NRPAIRIPSLKKPAL | 66.5

target: SpHof1-2; assay: as above
In short: as §1

Binder | SPOT peptide array binding signal intensity
NRPAIRIPSLKKPAL | 1.5

target: SpHof1-3; assay: as above
In short: as §1

Binder | SPOT peptide array binding signal intensity
NRPAIRIPSLKKPAL | 850

target: SpHse1; assay: as above
In short: as §1

Binder | SPOT peptide array binding signal intensity
NRPAIRIPSLKKPAL | 664

target: SpLsb1; assay: as above
In short: as §1

Binder | SPOT peptide array binding signal intensity
NRPAIRIPSLKKPAL | 43.5

target: SpLsb4; assay: as above
In short: as §1

Binder | SPOT peptide array binding signal intensity
NRPAIRIPSLKKPAL | 27.5

target: SpMyo1; assay: as above
In short: as §1

Binder | SPOT peptide array binding signal intensity
NRPAIRIPSLKKPAL | ≤ 0

target: SpNbp2; assay: as above
In short: as §1

Binder | SPOT peptide array binding signal intensity
NRPAIRIPSLKKPAL | 104

target: SpPex13; assay: as above
In short: as §1

Binder | SPOT peptide array binding signal intensity
NRPAIRIPSLKKPAL | 3

target: SpRvs167; assay: as above
In short: as §1

Binder | SPOT peptide array binding signal intensity
NRPAIRIPSLKKPAL | 13.3

target: SpSla1-D1-D2; assay: as above
In short: as §1

Binder | SPOT peptide array binding signal intensity
NRPAIRIPSLKKPAL | ≤ 0

target: SpSla1-D3; assay: as above
In short: as §1

Binder | SPOT peptide array binding signal intensity
NRPAIRIPSLKKPAL | ≤ 0
